Reference: PubChem BioAssay (Tox21)
Results filed as inconclusive are left out. Active and inactive are the calls of the source. Unless noted, calls follow the shape of the dose curve; as a rule, active = well fitted curve in the direction sought with a large enough effect in the repeat runs; inconclusive = weak or mixed curves; inactive = no such curve, though single readings can be large; an effect the other way counts as inactive or inconclusive.

Assays:
[1] = biological target: Thyrotropin receptor (Homo sapiens) (UniProt P16473); assay: qHTS assay to identify small molecule antagonists of the thyroid stimulating hormone receptor (TSHR) signaling pathway (AID 1259385; calls by dose curve; also: nearly all actives have a fitted effect of over 20% in size)
Sequence of Thyrotropin receptor (Homo sapiens) (P16473 whole entry, looked up): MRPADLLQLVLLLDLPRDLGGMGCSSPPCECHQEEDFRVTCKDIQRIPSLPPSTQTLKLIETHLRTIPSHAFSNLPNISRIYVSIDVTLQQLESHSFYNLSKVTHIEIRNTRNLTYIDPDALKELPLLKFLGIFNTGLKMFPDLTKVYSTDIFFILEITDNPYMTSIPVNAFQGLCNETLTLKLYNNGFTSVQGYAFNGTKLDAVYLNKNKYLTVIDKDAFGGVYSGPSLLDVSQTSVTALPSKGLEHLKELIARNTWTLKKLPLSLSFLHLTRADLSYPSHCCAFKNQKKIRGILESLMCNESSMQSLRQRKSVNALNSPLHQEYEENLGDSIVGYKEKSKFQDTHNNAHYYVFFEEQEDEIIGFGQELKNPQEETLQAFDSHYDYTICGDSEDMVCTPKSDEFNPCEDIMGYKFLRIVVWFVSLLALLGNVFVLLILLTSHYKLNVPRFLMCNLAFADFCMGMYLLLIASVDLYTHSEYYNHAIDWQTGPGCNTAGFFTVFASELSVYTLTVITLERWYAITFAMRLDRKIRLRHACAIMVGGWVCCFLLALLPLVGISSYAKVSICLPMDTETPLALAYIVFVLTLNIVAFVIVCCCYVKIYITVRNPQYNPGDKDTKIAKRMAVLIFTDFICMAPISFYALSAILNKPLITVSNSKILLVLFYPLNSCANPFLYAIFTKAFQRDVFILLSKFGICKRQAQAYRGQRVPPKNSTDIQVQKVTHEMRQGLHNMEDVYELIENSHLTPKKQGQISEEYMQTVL
In short: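 Antagonist mode: compound-treated TSHR-expressing HEK293 cells were stimulated with 1.5 ng/mL TSH (final) in presence of Ro20-1724 for 30 min at RT. HTRF cAMP detection after 1 h; each compound tested at 15 concentrations, triplicate.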

[2] = qHTS assay to identify small molecule agonists of the estrogen receptor alpha (ER-alpha) signaling pathway in the presence of an antagonist - cell viability counter screen (AID 1259386);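 also: series mostly up to about 92 µM; cells exposed to compounds for 22 h at 37 °C before the viability read; nearly all actives have a fitted effect of over 30% in size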
In short: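 Using estrogen-depleted VM7Luc4E2 cells, the 15-concentration compound series was applied together with 10.0nM ICI-182,780 and incubated 22hr at 37C/5% CO2. Cell viability was then scored by CellTiter-Fluor.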

[3] = biological target: Progesterone receptor (Homo sapiens) (UniProt P06401); assay: qHTS assay to identify small molecule agonists of the progesterone receptor (PR) signaling pathway (AID 1346784; calls by dose curve; also: nearly all actives have a fitted effect of over 30% in size)
Sequence of Progesterone receptor (Homo sapiens) (P06401 whole entry, looked up): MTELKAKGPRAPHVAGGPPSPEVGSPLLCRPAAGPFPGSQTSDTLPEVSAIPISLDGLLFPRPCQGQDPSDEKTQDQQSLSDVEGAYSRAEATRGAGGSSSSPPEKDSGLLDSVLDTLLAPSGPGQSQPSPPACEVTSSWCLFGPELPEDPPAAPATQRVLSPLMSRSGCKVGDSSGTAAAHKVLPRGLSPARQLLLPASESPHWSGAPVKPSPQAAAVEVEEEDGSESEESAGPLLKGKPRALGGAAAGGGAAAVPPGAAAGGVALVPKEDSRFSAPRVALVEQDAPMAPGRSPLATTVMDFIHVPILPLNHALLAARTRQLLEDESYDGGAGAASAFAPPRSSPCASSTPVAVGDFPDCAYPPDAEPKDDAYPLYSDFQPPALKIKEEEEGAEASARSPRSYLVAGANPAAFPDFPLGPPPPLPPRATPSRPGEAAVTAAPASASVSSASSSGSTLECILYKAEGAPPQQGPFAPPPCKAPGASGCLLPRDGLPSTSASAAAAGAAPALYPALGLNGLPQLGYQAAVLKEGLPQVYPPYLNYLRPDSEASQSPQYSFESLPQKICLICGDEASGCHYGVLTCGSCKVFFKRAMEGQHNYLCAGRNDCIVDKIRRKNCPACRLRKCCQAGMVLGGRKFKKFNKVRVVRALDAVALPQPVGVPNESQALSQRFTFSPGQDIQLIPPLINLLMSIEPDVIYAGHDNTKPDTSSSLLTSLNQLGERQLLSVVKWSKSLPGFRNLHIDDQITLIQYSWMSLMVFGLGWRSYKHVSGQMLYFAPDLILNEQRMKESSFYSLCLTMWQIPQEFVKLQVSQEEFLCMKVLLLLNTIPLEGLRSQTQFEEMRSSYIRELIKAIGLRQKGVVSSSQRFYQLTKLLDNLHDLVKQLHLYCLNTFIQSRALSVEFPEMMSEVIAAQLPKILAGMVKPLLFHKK
In short: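 Seed PR-UAS-bla HEK 293T cells (2% charcoal-stripped FBS), incubate 6 hr at 37C; add compounds in DMSO, 16 hr at 37C; add LiveBLAzer B/G substrate, 2 hr RT; read fluorescence intensity.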

[4] = biological target: Progesterone receptor (Homo sapiens) (UniProt P06401); assay: qHTS assay to identify small molecule antagonists of the progesterone receptor (PR) signaling pathway (AID 1346795; active = well fitted inhibition curve with a large enough effect in the signal ratio in the repeat runs, not every such curve was filed as active; the % refers to the signal ratio)
In short: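 Screening used a GripTite HEK293T line with PR-responsive UAS-beta-lactamase. Cells were challenged with compound in the presence of 1 nM R5020 final for 16 hr at 37C; B/G FRET substrate, 2 hr room temperature, fluorescence.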

[5] = qHTS assay to identify small molecule antagonists of the progesterone receptor (PR) signaling pathway - cell viability counter screen (AID 1346798); also: series mostly up to about 92 µM; nearly all actives have a fitted effect of over 50% in size
In short: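 Measures cytotoxicity in parallel with the PR antagonist reporter read: HEK293T PR-UAS-bla cells get compound and R5020 for 16 hr, and remaining viable cells are quantified by CellTiter-Glo luminescence.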

[6] = qHTS assay to identify small molecule agonists of the progesterone receptor (PR) signaling pathway - cell viability counter screen (AID 1346799; calls by dose curve; also: nearly all actives have a fitted effect of over 45% in size)
In short: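 Using the same plates as the PR reporter screen, HEK293T PR-UAS-bla cells received compounds for 16 hr at 37C and were then lysed with CellTiter-Glo; luminescence was read 30 min later at room temperature.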

[7] = qHTS assay to identify small molecule antagonists of the TGF-beta/Smad signaling pathway - cell viability counter screen (AID 1346824); also: nearly all actives have a fitted effect of over 50% in size
In short: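 Cytotoxicity counter-screen run in the same wells as the beta-lactamase Smad reporter read: CellTiter-Glo luminescence after 30 min at room temperature. HEK 293T SBE-bla cells had 5 hr compound exposure at 37 C with TGF-beta1 (0.25 ng/mL stock).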

[8] = qHTS assay to identify small molecule agonists of the TGF-beta/Smad signaling pathway - cell viability counter screen (AID 1346829); also: top concentration of the series differs between compounds; nearly all actives have a fitted effect of over 45% in size
In short: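 HEK 293T SBE-bla line, 5 hr compound exposure at 37 C, multiplexed CellTiter-Glo viability read by luminescence.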

[9] = qHTS assay to identify small molecule agonists of the TGF-beta/Smad signaling pathway (AID 1346859; active = well fitted activation curve with a large enough effect in the signal ratio in the repeat runs, not every such curve was filed as active; the % refers to the signal ratio; also: series mostly up to about 77 µM)
In short: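 Beta-lactamase reporter activity downstream of Smad binding elements was measured in stably transfected HEK 293T cells; compounds were incubated for 5 hr, substrate for 2 hr at room temperature.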

[10] = Human pregnane X receptor (PXR) small molecule agonists, qHTS cell viability counter screen (AID 1346977); also: nearly all actives have a fitted effect of over 50% in size
In short: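 After a 5hr pre-incubation, PXR-Luc HepG2 cells received compounds plus positive control in DMSO and were kept 24hr at 37C. Cell viability was quantified by fluorescence from CellTiter-Fluor added for the final hour.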

[11] = Caspase-3/7 induction in HepG2 cells by small molecules, qHTS assay (AID 1346978); also: nearly all actives have a fitted effect of over 15% in size
In short: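 Caspase-3/7 induction was measured by Caspase-Glo 3/7 luminescence (30 min, room temperature) after a 17 hr compound exposure of wild-type HepG2 cells seeded at 2,000 per well and pre-incubated 5 hr.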

[12] = Caspase-3/7 induction in CHO-K1 cells by small molecules, qHTS assay (AID 1346980); also: nearly all actives have a fitted effect of over 15% in size
In short: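 Luminescent Caspase-Glo 3/7 read (30min, room temperature) quantified apoptosis induction. Cells were wild-type CHO-K1, treated with compound for 17hr at 37 C and 5% CO2.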

[13] = Caspase-3/7 induction in HepG2 cells by small molecules, qHTS cell viability counter screen (AID 1346981); also: series mostly up to about 92 µM; nearly all actives have a fitted effect of over 30% in size
In short: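 After a 5-hr attachment period at 37 C and 5% CO2, wild-type HepG2 cells received compounds in DMSO. Sixteen hours later CellTiter-Fluor was dispensed and the fluorescent signal quantified after a further hour.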

[14] = biological target: Nuclear receptor subfamily 1 group I member 2 (Homo sapiens) (UniProt O75469); assay: Human pregnane X receptor (PXR) small molecule agonists, qHTS assay (AID 1346982); also: nearly all actives have a fitted effect of over 35% in size; also: potency is read from the fitted curve at half-maximal effect
Sequence of Nuclear receptor subfamily 1 group I member 2 (Homo sapiens) (O75469 whole entry, looked up): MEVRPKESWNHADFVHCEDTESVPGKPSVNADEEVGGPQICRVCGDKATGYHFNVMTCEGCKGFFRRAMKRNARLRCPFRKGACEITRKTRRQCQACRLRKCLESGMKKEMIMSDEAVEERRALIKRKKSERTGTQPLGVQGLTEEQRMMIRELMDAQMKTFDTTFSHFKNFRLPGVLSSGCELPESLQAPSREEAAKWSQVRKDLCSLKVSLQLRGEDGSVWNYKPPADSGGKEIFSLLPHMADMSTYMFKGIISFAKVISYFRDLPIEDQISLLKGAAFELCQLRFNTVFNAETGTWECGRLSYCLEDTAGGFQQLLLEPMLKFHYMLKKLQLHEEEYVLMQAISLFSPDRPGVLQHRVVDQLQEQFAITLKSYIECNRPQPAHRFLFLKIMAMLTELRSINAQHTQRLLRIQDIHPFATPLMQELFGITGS
In short: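 Tox21 qHTS; PXR-Luc HepG2; compounds pinned from DMSO; 24 hr, 37 C; ONE-Glo luciferase detection, 30 min room temperature.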

[15] = biological target: Nuclear receptor subfamily 1 group I member 2 (Homo sapiens) (UniProt O75469); assay: CYP3A4 induction through human pregnane X receptor (PXR) by small molecules, qHTS assay (AID 1346984); also: nearly all actives have a fitted effect of over 40% in size
In short: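 Cells (DPX-2; HepG2 with PXR element plus CYP3A4-promoter luciferase) settled 5hr, then were treated 24hr at 37C. A 3hr, 3uM-final Luciferin-IPA step preceded luminescence measurement with One-Glo.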

[16] = biological target: Nuclear receptor subfamily 1 group I member 2 (Homo sapiens) (UniProt O75469); assay: Human pregnane X receptor (PXR) activation by small molecules, qHTS assay (AID 1346985); also: nearly all actives have a fitted effect of over 40% in size
In short: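 DPX-2 cells (HepG2 co-transfected with a PXR response element and a CYP3A4-promoter luciferase construct) were seeded at 2,000 per well, rested 5 hr at 37C, then exposed to DMSO-dissolved compounds for 24 hr. Activation was read as luciferase luminescence.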

[17] = biological target: Thyrotropin-releasing hormone receptor (Homo sapiens) (UniProt P34981); assay: qHTS assay to identify small molecule antagonists of the thyrotropin-releasing hormone receptor (TRHR) signaling pathway (AID 1346877; active = well fitted inhibition curve with a large enough effect in the repeat runs, not every such curve was filed as active; also: series mostly up to about 51 µM)
Sequence of Thyrotropin-releasing hormone receptor (Homo sapiens) (P34981 whole entry, looked up): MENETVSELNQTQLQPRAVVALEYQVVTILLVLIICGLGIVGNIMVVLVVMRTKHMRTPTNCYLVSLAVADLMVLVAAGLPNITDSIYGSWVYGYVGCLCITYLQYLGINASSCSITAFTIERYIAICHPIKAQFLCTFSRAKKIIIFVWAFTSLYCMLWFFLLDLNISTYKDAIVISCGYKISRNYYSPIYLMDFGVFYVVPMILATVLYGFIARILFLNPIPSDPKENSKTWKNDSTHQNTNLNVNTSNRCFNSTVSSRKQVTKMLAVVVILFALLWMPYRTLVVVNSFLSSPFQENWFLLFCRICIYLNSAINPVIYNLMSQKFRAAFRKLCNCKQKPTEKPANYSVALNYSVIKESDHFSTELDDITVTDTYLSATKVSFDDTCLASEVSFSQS
In short: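 Calcium signal in dye-loaded TRHR/HEK293 cells; compounds added 5 min before TRH (1 nM final); fluorescence monitored 3 min at 1 s steps.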

[18] = biological target: Thyrotropin-releasing hormone receptor (Homo sapiens) (UniProt P34981); assay: qHTS assay to identify small molecule agonists of the thyrotropin-releasing hormone receptor (TRHR) signaling pathway (AID 1346891; calls by dose curve;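 also: HEK293 cells expressing TRHR with calcium dye readout; series mostly up to about 58 µM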)
In short: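 Overnight-plated (18 h, 37 °C, 5% CO2) TRHR-Hek293 cells; 2 h calcium dye at 37 °C; compound in DMSO; 3-min kinetic fluorescence read.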

[19] = Caspase-3/7 induction in CHO-K1 cells by small molecules, qHTS cell viability counter screen (AID 1346979); also: nearly all actives have a fitted effect of over 35% in size
In short: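 Multiplexed with Caspase-Glo 3/7 in CHO-K1 cells, this counter screen added CellTiter-Fluor after 16hr of compound exposure and recorded fluorescence 1hr later.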
% is scaled to controls: 0 for no effect and ±100 for the full control effect.

NS(=O)(=O)c1ccc(NC(=O)CCC(=O)O)cc1
inactive: outcome [1] | Potency [2] | Potency [3] | Potency [4] | Potency [5] | Potency [6] | outcome [7] | outcome [8] | outcome [9] | Potency [10] | Potency [11] | outcome [12] | Potency [13] | Potency [14] | Potency [15] | Potency [16]

CCCCCCCCC1CCC(=O)O1 (centres undefined)
inactive: outcome [1] | Potency [2] | Potency [3] | Potency [4] | Potency [5] | Potency [6] | outcome [8] | outcome [9] | outcome [17] | outcome [18] | Potency [10] | Potency [11] | outcome [12] | Potency [13]
active: Potency [14] 30.6 µM

O=Cc1ccc(Cl)c(Cl)c1
inactive: outcome [1] | Potency [2] | Potency [3] | Potency [4] | Potency [5] | Potency [6] | outcome [7] | outcome [8] | outcome [9] | Potency [10] | outcome [12] | Potency [13] | Potency [14]

CC(=O)OC(C)OC(=O)C(C)c1ccc(-c2ccccc2)c(F)c1 (centres undefined)
inactive: outcome [1] | Potency [2] | Potency [3] | Potency [4] | Potency [5] | Potency [6] | outcome [7] | outcome [8] | outcome [9] | Potency [10] | Potency [11] | outcome [12] | Potency [13] | Potency [14]

CCCCCCCCSCC
inactive: outcome [1] | Potency [2] | Potency [3] | Potency [4] | Potency [5] | Potency [6] | outcome [7] | outcome [9] | outcome [17] | outcome [18] | Potency [10] | Potency [11] | outcome [12] | Potency [13] | Potency [14]

CC(C)(C)c1nnc(NS(=O)(=O)c2ccc(N)cc2)s1
inactive: outcome [1] | Potency [2] | Potency [3] | Potency [4] | Potency [5] | Potency [6] | outcome [7] | outcome [8] | outcome [9] | Potency [10] | Potency [11] | Potency [19] | outcome [12] | Potency [13] | Potency [14]

Cc1cccc(C)c1OCC(C)N (centres undefined)
inactive: outcome [1] | Potency [2] | Potency [3] | Potency [4] | Potency [5] | Potency [6] | outcome [8] | outcome [9] | outcome [17] | outcome [18] | Potency [10] | Potency [11] | Potency [19] | outcome [12] | Potency [13] | Potency [14] | Potency [15] | Potency [16]

CN1CCN(CC(=O)N2c3ccccc3C(=O)Nc3cccnc32)CC1
inactive: activity change, negative = inhibition [1] 0.681% [at 8.39 µM] | activity change, negative = cytotoxicity [2] -1.63% [at 8.39 µM] | activation [3] -0.718% [at 8.39 µM] | activity change, negative = inhibition [4] 9.85% [at 8.39 µM] | activity change, negative = cytotoxicity [5] 1.84% [at 8.39 µM] | activity change, negative = cytotoxicity [6] -2.12% [at 8.39 µM] | activity change, negative = cytotoxicity [8] -15% [at 6.97 µM] | activation [9] -0.857% [at 6.97 µM] | caspase activation [11] -1.35% [at 8.39 µM] | activity change, negative = cytotoxicity [19] 7.7% [at 8.39 µM] | caspase-3/7 activation [12] 0.448% [at 8.39 µM] | activity change, negative = cytotoxicity [13] -1.47% [at 8.39 µM] | activation [14] -11.1% [at 8.39 µM]

CCn1ccc(NS(=O)(=O)c2ccc(N)cc2)nc1=O
inactive: outcome [1] | Potency [2] | Potency [3] | Potency [4] | Potency [5] | Potency [6] | outcome [7] | outcome [8] | outcome [9] | Potency [10] | Potency [11] | Potency [19] | outcome [12] | Potency [13] | Potency [14]
